tested on: VDR:RXRa (NR concentration 270 nM, RXRa partner concentration 90 nM); experiment: PBM binding z-score (relative to random genomic background probes); higher = stronger binding; sequences stand for … in GC…GCGATTGACAGCGTAGAATGAAGG
Protocol: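 Protein-binding microarray (Agilent 4x180K custom design, double-stranded 60-nt probes: 5' GC cap, 34-nt variable region, 24-nt constant primer region; full probe sequence given). Purified or IVT nuclear receptor:RXRα heterodimers (3:1 NR:RXRα, mostly 270:90 nM) or homodimers were incubated for 1 h in PBS with 2% milk and no ligand, then detected with Alexa488 antibodies. Fluorescence from o1-orientation probes (~5 replicates averaged) was converted to z-scores against 500 random hg19 background probes. Variable regions are seed direct-repeat (DR0–DR5) sites, all their single-nucleotide variants and half-site ablations.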

Row | Sequence | PBM binding z-score
1 | GATACAGAGTCAAGGCCAGAGTACGCGTATTGAT | -0.36
2 | CTCGAAAGGTCGGTTGAGGTGAATATACGGATAA | 2.79
3 | GCCGCTAGGTCAGGTTGGTCAGCTAACGGGTACG | 0.54
4 | CCGAGTAGGTTATGGGGCATTTAGGCAACGGTGA | -0.0639
5 | TCTATTAGTTGATTAGGGCAACCGTAACAGCGGA | 0.769
6 | TCTTGTAGACCAAGCAGGTTAAGAAAGCCTGAGT | 0.582
7 | TCGAGTAGGTTACCAATGGCGCATTCAGCTTTCT | 0.111
8 | TTACCAAGGTTAAGGTCGTTGATCCCTCTGTAGA | 3.3
9 | GCTTACGGGTCAAAGGTTATAGCATGAATAGAAT | 5.86
10 | GCAGACAGGTGAAACGCTGGTAACTCAGGGTGGC | -0.466
11 | ATCGAAAGGTCGACGAGGTGAGTATCCACCGTTT | 5.24
12 | CCGACTGGGGTATAAGGTTACCATAAGCCAGCCC | 0.219
13 | ATACCAAGGTGATGGTGAGGTCGTTGATACTAAC | 3.28
14 | TGAATGAGGTTAAAGATCATGGAACGTGGCGTCG | 2.05
15 | TCATATGGGTAAACAGGTGAAAGTCCGTAAGTTA | 0.583
16 | CTCGAAAGGTCGTGCTCAGGTGAGTATCCCAAAC | 3.03
17 | GCAGACAGGTGAAACGCAGGTAACTTAGGGTGGC | -0.477
18 | ATCTCTAGGTAAGACTCAGTTCAGTAAAGAACGC | 1.12
19 | CAAACTAGGTCACCGGAAGGGCAAAGTCCGCATG | 3.81
20 | CCTTACGGGTCACTGGCAGGTTATAGCATTTGGA | 3.81

Row | Sequence | PBM binding z-score
21 | TCGAGTAGGTTAGTCAGGGCATTCAGCCAACATA | 2.59
22 | CCGAGTAGGTTATGGGACATTCAGGCAACGGTGA | 0.258
23 | GTACCAAGGTGAATAGTTCGTTGATGAGTAGGCG | 0.251
24 | AGAGACAGGTGATGAAGGTAACTCAGGCTATCAT | 0.424
25 | ATATGTAGGTTATCGGGTCATCCAGTTTGCGCAT | 5.43
26 | TAACCAAGGTGAAAGGTCGTTGATGCACGCCTTG | 3.38
27 | AGTCAAAGTTCATATAGGTAACGTAAGATATGCT | 4.4
28 | ACTATTAGTTGACTTAGAGCAACCGATACGACGC | -0.14
29 | ATTTGTAGGTTAAGGGTCATTCAGGTTGGTTCGC | 6.08
30 | ATCTCTGGGTAAAAGTTCAGTGAATCCCGAGGAT | 1.25
31 | CGTCCAAGGTCGGAGAGGTCAGTGAATGCCGAGT | 6.04
32 | TCGAGTAGGTTAGGGGGATTCAGAATGGCGTCGA | 0.8
33 | CGAACTTGGTCATTGACAGGACAGTGAATAGTAA | 0.0642
34 | ATCTCTAGGTTACCAAGTTCAGTGAATGCCGAAC | 5.85
35 | AGTCAAAGTTCAGGACGAGGTGACGTAAAGCACG | 3.27
36 | TCATATAGGTAAATGCTAGGTGAAAGACCGATCT | 0.73
37 | CAAACTAGGTCACGAAAGGCCAAAGTCGAATGAC | 4.15
38 | AGAATGAGGTTAAGATCAGGAAAACAGAATACAT | 1.24
39 | TTACCAAGGTGAAGGGCGTTGATCCCTCTGTAGA | 0.253
40 | GGAACGAGGGTAAGTTGATAGCAGAGTTTGATGG | -0.217

— the supplement of paper PMC6555819
